The entries come from a sample that favours hits as a whole.
Tgondii IFNg = T. gondii growth inhibition with IFN-gamma, primary screen, cell-based; 69,000 tested, 3.8% active; activity change, negative = inhibition, % (no concentration beside the values); Toxoplasma gondii growth in IFN-gamma-treated host cells; hits give low values; in the data active = activity change below about -70%, passing the limit was not always enough;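 note: host cells are HeLa cells infected with Toxoplasma gondii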
The depositor's hits bear a star; ! = not active in a repeat.

`COc1ccc(NC(=O)C2=NOC3(CCCN(S(=O)(=O)CC(C)C)C3)C2)cc1` (centres undefined) gave Tgondii IFNg -2.
`Nc1nccc2c1ncn2[C@@H]1C=C(CO)[C@@H](O)[C@H]1O` gave Tgondii IFNg -78*.
`COc1ccc(S(=O)(=O)N2CCc3nc(-c4ccc(C)cc4)sc3C2)cc1` gave Tgondii IFNg -45.
For Cc1cc(C)nc(SCc2ccc(C(=O)Nc3nccs3)cc2)n1 the results were Tgondii IFNg -88*.
CC(=O)O[C@@]12CO[C@@H]1C[C@H](O)[C@@]1(C)C(=O)[C@H](O)C3=C(C)[C@@H](OC(=O)[C@H](O)[C@@H](NC(=O)OC(C)(C)C)c4ccccc4)C[C@@](O)([C@@H](OC(=O)c4ccccc4)[C@H]21)C3(C)C was read as Tgondii IFNg -72*!.
Screening COCCN1C(=O)N(C2Cc3ccccc3C2)C(=O)C12CCN(Cc1ccc3c(c1)CCO3)CC2 returned Tgondii IFNg -28.
COc1ccc(CNc2nc(-c3nnc(-c4cccc(Cl)c4)o3)nc3ccccc23)cc1 was read as Tgondii IFNg -67.
Screening O=C(CN1CCOCC1)Nc1ccc(Oc2ccccc2)cc1 returned Tgondii IFNg 23.
C=CC(=O)Nc1cccc(Nc2nc(Nc3ccc(NC4CN(CCF)C4)cc3OC)ncc2C(F)(F)F)c1 was read as Tgondii IFNg 12.
Screening COc1ccc(-c2nc3c(s2)CN(C(=O)Nc2ccc(C)cc2)CC3)cc1OC returned Tgondii IFNg -42.
For COC(CNC(=O)c1cnn2ccn(C)c12)c1cccs1 (centres undefined) the results were Tgondii IFNg -1.
`Cc1cc(C)n(-c2ccc(C(=O)Nc3nc(-c4cc(C)sc4C)cs3)cc2)n1` gave Tgondii IFNg 5.
`CCc1ccccc1S(=O)(=O)N1CCc2nc(-c3ccc(OC)cc3)sc2C1` gave Tgondii IFNg -92*.
Screening Cc1nn2c3ccccc3n(CC(=O)c3ccco3)c2nc1=O returned Tgondii IFNg 2.
For COCC(=O)N1CCc2c([nH]c3ccccc23)C1c1ccc(C)cc1 (centres undefined) the results were Tgondii IFNg 272.
For O=C(O)c1cccnc1Nc1cccc(C(F)(F)F)c1 the results were Tgondii IFNg -4.
For O=C(CC1(C(=O)O)CCCC1)N1CCCC1 the results were Tgondii IFNg -6.
CC(C)NC(=O)C1CCN(C2CCN(C(=O)CCCc3cn[nH]c3)CC2)CC1 was read as Tgondii IFNg 6.
Screening Cc1ccc(NC(=O)Cn2c(=O)cc(-c3nc(C(C)C)no3)c3ccccc32)c(Cl)c1 returned Tgondii IFNg -40.
For Cc1ccc(C)c(NC(=O)CN2C(=O)CCc3cc(S(=O)(=O)N4CCCCC4C)ccc32)c1 (centres undefined) the results were Tgondii IFNg 21.
Screening CNC(=O)c1nn(C)c2c1C(C)(C)Cc1cnc(Nc3ccc(N4CCN(C)CC4)cc3)nc1-2 returned Tgondii IFNg -58.
`Cc1oc(-c2ccccc2)nc1Cn1ccn2nc(-c3ccc4c(c3)OCO4)cc2c1=O` gave Tgondii IFNg -15.
Screening O=C(c1[nH]cnc1-c1ccccc1)N1CCCC(N2CCCC2=O)C1 (centres undefined) returned Tgondii IFNg 4.
Screening COc1ccc(C[C@H](N)C(=O)N[C@@H]2[C@@H](CO)OC(n3cnc4c(N(C)C)ncnc43)[C@@H]2O)cc1 (some centres undefined) returned Tgondii IFNg -80*!.
Screening COc1cc(/C=C/C(=O)N2CCN(CC(=O)N3CCCC3)CC2)cc(OC)c1OC returned Tgondii IFNg 13.
Screening COC(=O)C(Cc1csc2ccc(Cl)cc12)NC(=O)c1ccc(C(F)(F)F)cc1 (centres undefined) returned Tgondii IFNg 47.
O=S(=O)(c1ccc(F)c(Cl)c1)N1CCc2nc(-c3ccccc3)sc2C1 was read as Tgondii IFNg 16.
CCOC[C@@]12COC[C@@H]1CN(Cc1ccc3c(c1)OCO3)C2 was read as Tgondii IFNg 248.
`CCc1cccc(NC(=O)Cn2ncc3c(N4CCN(c5ccccn5)CC4)ncnc32)c1` gave Tgondii IFNg -62.
For O=C(Nc1ccc(Cl)c(Cl)c1Cl)NC1CCSC1 (centres undefined) the results were Tgondii IFNg -75*.
`COCCCNC(=O)c1nc(-c2ccc(Cl)cc2)n2c1CCCCC2` gave Tgondii IFNg -50.
Cn1c(=O)cc(C(=O)NCc2ccc(CN3CCCC3=O)cc2)c2ccccc21 was read as Tgondii IFNg -24.
Screening CCCC(C)c1nnc(NC(=O)c2ccccc2-n2cncn2)s1 (centres undefined) returned Tgondii IFNg 0.
For O=C(Sc1cccs1)c1cncc(C#Cc2ccccc2)c1 the results were Tgondii IFNg 4.
Screening CCN1c2cc(C)ccc2-n2cccc2C12CCN(C(=O)Nc1cccc(Cl)c1C)CC2 returned Tgondii IFNg -28.
Screening c1ccc(-c2ncn(CCCOc3cccnc3)c2-c2ncc[nH]2)cc1 returned Tgondii IFNg -4.
Screening Cc1oc(-c2ccc(NC(=O)c3c(F)cccc3Cl)cc2)nc1Cn1cccn1 returned Tgondii IFNg 65.
`CCOc1ccccc1NS(=O)(=O)c1cccs1` gave Tgondii IFNg 3.
Cn1ncc2c(Sc3ccc(Cl)cc3)ncnc21 was read as Tgondii IFNg -66.
For O=C(NCc1ccc2c(c1)OCO2)c1ccccc1C1CCNC1 (centres undefined) the results were Tgondii IFNg -2.
For C[C@H](CO)N1C[C@H](C)[C@H](CN(C)C(=O)NC2CCCC2)Oc2cc(-c3cncnc3)ccc2S1(=O)=O the results were Tgondii IFNg 44.
`Cc1oc(-c2ccccc2)nc1CN1C(=O)CSc2ccc(S(=O)(=O)N3CCOCC3)cc21` gave Tgondii IFNg -44.
CNC(=O)[C@@H](NC(=O)[C@H](CC(C)C)[C@H](O)C(=O)NO)C(C)(C)C was read as Tgondii IFNg 14.
CCCCOc1c(C(=O)c2c(F)cc(C)cc2F)cnc2n[nH]cc12 was read as Tgondii IFNg -92*.
`Cc1cccc(Nc2nc(C(=O)NC3CCCC3)nc3ccccc23)c1` gave Tgondii IFNg -65.
O=C(CCc1cc(Cl)no1)N1CCOC(C(F)(F)F)C1 (centres undefined) was read as Tgondii IFNg -6.
For COc1ccc(OC)c(CNC(=O)c2nc(Nc3ccc(C)cc3)c3ccccc3n2)c1 the results were Tgondii IFNg -41.
For Cc1ccc(-c2csc(-c3cccn3CC(=O)N3CCC4(CC3)OCCO4)n2)cc1 the results were Tgondii IFNg 13.
Screening CCCN1C(=O)CCc2cc(NC(=O)c3ccc(Cl)s3)ccc21 returned Tgondii IFNg -90*.
Cn1cccc1C(=O)N1CCC2OCCN(S(C)(=O)=O)C2CC1 (centres undefined) was read as Tgondii IFNg 1.
`O=C1NC(=O)C(c2cnc3ccccn23)=C1c1cn2c3c(cc(F)cc13)CN(C(=O)N1CCCCC1)CC2` gave Tgondii IFNg -87*.
For COc1ccc(CNC(=O)c2c(O)c3cccnc3[nH]c2=O)cc1OC the results were Tgondii IFNg 117.
For Cc1ccsc1CN1CCc2nc(C3CCCN3C(=O)C3CCC3)[nH]c(=O)c2C1 (centres undefined) the results were Tgondii IFNg 20.
Screening COc1ccc(Cl)cc1NC(=O)Cn1nc(C(F)(F)F)cc1C returned Tgondii IFNg -30.
For CCc1ccccc1NC(=O)Cn1ncc2c(N3CCN(c4ccccn4)CC3)ncnc21 the results were Tgondii IFNg -56.
For COc1cc(C(=O)Nc2ccc(N3CCCCC3)c(C(F)(F)F)c2)nc(OC)n1 the results were Tgondii IFNg -82*.
`O=C(c1ccc(-c2ccccc2)cc1)N1CCN(C2CC3CCC2C3)CC1` (centres undefined) gave Tgondii IFNg -47.
`CN(C)CC1(O)CCCN(C(=O)c2cnc3ccccn3c2=O)C1` (centres undefined) gave Tgondii IFNg 5.

Bioassay records: PubChem, Broad Institute
